Rows were chosen to be rich in hits. Some 7.4% of all compounds tested hit in one or more screens of this group.
ELG1 genotox: qHTS screen for small molecules that induce genotoxicity in human embryonic kidney (HEK293T) cells expressing luciferase-tagged ELG1; HEK293T ELG1-luciferase reporter, luminescence, 16 h; Potency, µM (doses to about 46 µM), without a hit: top-dose activity change, positive = activation, usual class: activators; 330,000 tested, 1.3% active; AID 504466, 2011; note: % of control where 0% means no effect; nearly all actives have a fitted effect of over 60% in size
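Cells (2,000/well) expressing the ELG1-luciferase fusion are dosed by pin tool and kept 16 hr at 37 °C, 5% CO2. Signal comes from ONE-Glo luciferase reagent after 30 min at room temperature.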
NPC1 prom act: qHTS Assay for NPC1 Promoter Activators; Huh7 NPC1 promoter luciferase reporter, 24 h; Potency, µM (series often up to 9.22 µM), without a hit: at the top dose activation, most hits filed as activators; 320,000 tested, 2.4% active; note: % of control where 0% means no effect; nearly all actives have a fitted effect of over 60% in size
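Stably transfected Huh7 (NPC1 promoter→luciferase), 1500 cells/well in Opti-MEM + 10% FBS, 2 h settle, then compound 24 h at 37 °C. Luminescence after 10 min with Amplite reagent.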
FLuc counter: qHTS profiling assay for firefly luciferase inhibitor/activator using purifed enzyme and Km concentrations of substrates (counterscreen for miR-21 project); Luciferin 4-monooxygenase (Photinus pyralis), P08659; 360,000 tested, 6.9% active; purified FLuc, Km substrates, luminescence inhibition; Potency, µM (series often up to 57.5 µM), without a hit: at the top dose activity change, negative = inhibition, actives largely listed as inhibitors; AID 588342, 2011;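 note: plate controls were vehicle for no effect and reference inhibitor for full effect; nearly all actives have a fitted effect of over 55% in size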
Target sequence (P08659 whole entry, looked up): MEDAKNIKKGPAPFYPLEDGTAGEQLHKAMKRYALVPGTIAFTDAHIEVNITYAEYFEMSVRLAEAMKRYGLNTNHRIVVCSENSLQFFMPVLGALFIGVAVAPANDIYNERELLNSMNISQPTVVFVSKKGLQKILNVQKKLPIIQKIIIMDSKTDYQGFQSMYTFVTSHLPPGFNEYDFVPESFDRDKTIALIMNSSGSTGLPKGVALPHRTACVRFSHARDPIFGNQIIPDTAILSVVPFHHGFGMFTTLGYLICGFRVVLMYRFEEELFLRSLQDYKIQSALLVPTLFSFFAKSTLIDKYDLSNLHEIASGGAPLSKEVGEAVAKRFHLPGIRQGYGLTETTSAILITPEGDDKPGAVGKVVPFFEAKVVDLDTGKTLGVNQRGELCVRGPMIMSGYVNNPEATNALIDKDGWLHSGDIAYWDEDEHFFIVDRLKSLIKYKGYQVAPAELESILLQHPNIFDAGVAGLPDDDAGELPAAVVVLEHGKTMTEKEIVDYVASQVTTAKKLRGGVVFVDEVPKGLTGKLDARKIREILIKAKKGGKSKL
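Purified P. pyralis luciferase, 10 nM final, with Km-level 10 uM D-luciferin and 10 uM ATP in 50 mM Tris acetate pH 7.5, 10 mM Mg acetate, 0.01% Tween-20, 0.05% BSA; 6-point qHTS titration about 60 µM downward; luminescence read.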
Rab9 promoter act: qHTS Assay for Rab9 Promoter Activators; Huh7 Rab9 promoter-luciferase reporter, luminescence, 24 h; Potency, µM (doses to about 9.22 µM), inactives show top-dose activation, negative = inhibition, most hits filed as activators; 320,000 tested, 2.8% active; note: % of control where 0% means no effect; nearly all actives have a fitted effect of over 60% in size
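Luminescence read-out: Huh7 cells stably expressing Rab9-luciferase, treated 24 h with compound at 37 °C, then lysed with luciferase reagent for 10 min at ambient before reading.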
SMN2 splice up: qHTS Assay for Enhancers of SMN2 Splice Variant Expression | HEK293 SMN2-luciferase splicing reporter, luminescence, 30-36 h | Potency, µM (highest dose often 46.1 µM), without a hit: at the highest dose activity change, positive = activation, usual class: activators | 210,000 tested, 2.8% active | AID 1458, 2008; note: % of control where 0% means no effect; nearly all actives have a fitted effect of over 55% in size
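HEK293 cells carry an SMN2 […]–luciferase reporter in which exon 7 inclusion puts luciferase in frame. Cells were plated 10-12 h before compound addition, then incubated 30-36 h at 37C. ONE-Glo luminescence was read; sodium butyrate at 4.5 mM final served as control.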
* marks the source's active call; other numbers are inactive results; ? = inconclusive; nt = no result shown; [ ] = another dose, or the depositor's remark. Calls come from the whole dose curve; as a rule, active = well fitted curve in the direction sought with a large enough effect; inconclusive = small, poorly fitted or top-dose-only effect, or another doubt; inactive = no such curve, though single readings can be large; an effect the other way counts as inactive or inconclusive. Potency is the fitted concentration of half-maximal effect.

SMILES	ELG1 genotox	NPC1 prom act	FLuc counter	Rab9 promoter act	SMN2 splice up
c1ccc2oc(SCc3cn4ccccc4n3)nc2c1	4.6µM*	1.4µM*	9.5µM*	1.1µM*	14µM*
Cc1ccc(C(=O)Oc2ccc(-c3nccc(-c4ccccn4)n3)cc2)cc1	10µM*	?	5%	17%	?
COc1ccc(-c2noc(-c3cccc(Cl)c3)n2)cc1OC	?	?	?	28%	?
COc1ccccc1C(=O)Nc1nnc(-c2ccccc2)s1	?	?	13µM*	17%	nt
COCCCNC(=O)c1ccc2c3c(onc13)-c1ccccc1C2=O	-11%	3.2µM*	6µM*	0.71µM*	nt
Cc1ccc(C(=O)C2CCN(CC(=O)N3CCN(c4ccc(F)cc4)CC3)CC2)cc1	-6%	-2%	0%	-10%	-17%
Cc1cc(Nc2ccccc2)n(C(=O)c2ccccc2)n1	?	10%	12µM*	28%	-13%
COc1ccc(CN2C(=O)c3ccccc3C(/C=N\OCc3ccc(F)cc3)C2=O)cc1 (stereo not given)	-7%	-2%	21µM*	3%	-52%
COc1ccc(NC(=O)CC(C)n2nc(C)cc2C)cc1Cl (stereo not given)	nt	nt	1%	nt	nt
CCCCN(C)CCCNC(=O)c1ccc2nc(N3CCCCC3)sc2c1	nt	nt	4%	nt	15%
COC(=O)C1=C(C)N(CC2CC2)C(=O)N[C@H]1c1ccccc1	nt	nt	nt	nt	-10%[9.22 µM]
CCc1ccccc1NS(=O)(=O)c1cc2c3c(c1)CCN3C(=O)CC2	-1%	0%	2%	-1%	nt
O=C(N/N=C\c1cccc(O)c1)c1ccncc1	nt	nt	nt	nt	-3%[9.22 µM]
CCC1CN(C(=O)N2CCC(C(=O)NCCc3cc(OC)ccc3OC)CC2)c2ccccc2O1 (stereo not given)	nt	nt	-10%	nt	nt
Clc1ccc2c(c1)-n1cc(-c3ccccc3)nc1CO2	nt	nt	21µM*	nt	?
CCOc1ccc(N=C/C=C/c2ccccc2)c(O)c1	?	?	8.5µM*	?	nt
COc1cc(C)c(NC(=S)Nc2ccc(C)c(Cl)c2)cc1OC	-1%	-2%	5%	0%	-13%
CCN(Cc1ccccc1)S(=O)(=O)c1cc(C(=O)Nc2cc(Cl)cc(Cl)c2)ccc1F	nt	nt	0%	nt	nt
CCCSc1nnc(Nc2ccccc2C)s1	?	28%	19µM*	2.8µM*	?
CCOC(=O)c1cccc(NC(=O)c2cccs2)c1	?	27%	21µM*	18%	-11%
CN(C)c1ccc(/C=C2\C(=O)Nc3ccccc32)cc1	nt	1.5µM*	nt	3.7µM*	3.2µM*
O=C(O)CSc1nnc(-c2ccc(O)cc2)o1	nt	nt	?	nt	3%
N/C(=N\OC(=O)c1cc([N+](=O)[O-])ccc1Cl)c1ccccn1	7%	3%	24µM*	-13%	nt
COc1cc(Cl)ccc1OCc1cc(C(=O)N2C[C@]3(C)C[C@H]2CC(C)(C)C3)no1	?	?	19µM*	1.8µM*	nt
Cc1ccc(NC(=O)c2ccc3c(c2)OCCO3)nc1	?	0.63µM*	1.3µM*	0.35µM*	nt
SMILES	ELG1 genotox	NPC1 prom act	FLuc counter	Rab9 promoter act	SMN2 splice up
COc1cccc(/C(C)=N/NC(=O)c2ccc(N(C)C)cc2)c1	?	?	19µM*	3.5µM*	?
O=C(OCc1ccccc1)c1ccc2c(c1)-c1ccccc1C2=O	10µM*	?	?	?	13µM*
CC(C)(C)NCc1cccn1-c1sc2c(c1C#N)CCCC2	-5%	0%	2%	0%	-16%
Cc1nc2cc(NC(=O)Nc3ccc(N4CCOCC4)cc3)ccc2n1C	3%	2%	1%	-9%	2%
Cc1ccc(CNC(=O)c2ccc(N3CCC4(CC3)CC(c3ccccc3)=NO4)c(NC(=O)c3c(Cl)cccc3Cl)c2)cc1	4%	-2%	3%	1%	nt
O=C(Nc1nc(-c2cccs2)cs1)c1ccc(Cl)cc1	?	14%	11µM*	16%	6%
Cc1ccsc1C(=O)C1CCCN(Cc2cc(F)ccc2-n2cccn2)C1 (stereo not given)	-13%	-10%	1%	-3%	nt
CSc1ncccc1C(=O)OCC(=O)NC(C)C	0%	0%	-1%	0%	-4%
C/C=C/c1ccccc1OCc1ccc(C(=O)O)o1	6%	-2%	-15%	-6%	nt
O=C(OCC(=O)c1ccc[nH]1)c1ccccc1	?	8%	17µM*	?	-30%
CCOC(=O)C(C)Sc1nnc(NC(=O)c2ccc3c(c2)OCO3)s1 (stereo not given)	13%	3%	17µM*	-5%	18%
Cc1ccc(C(=O)NCCOc2ccc(Cl)cc2)cc1	?	?	24µM*	18%	nt
C/C(=N\Nc1ccccn1)c1ccc(OC(F)F)cc1	?	10%	15µM*	26%	21%
Cc1ccc(CO/N=C/C2=C(Cl)c3ccccc3CC2)cc1	nt	nt	-19%	nt	-9%
O=C(CCc1nc2ccccc2s1)N1CCN(S(=O)(=O)c2cccs2)CC1	-8%	13%	-13%	2%	-9%
O=[N+]([O-])c1ccc(N/N=C/c2cccc(O)c2O)cc1	12µM*	-3%	17µM*	1%	nt
CC(=O)Nc1ccc(NC(=O)c2ccc(-c3ccccc3Cl)o2)cc1	?	6%	-19%	?	nt
Cc1c(OCC(=O)N(C)C)ccc2c3c(c(=O)oc12)CCCCC3	3%	4%	-8%	1%	1%
Cc1cccc(OCCCC(=O)NC2CCCCC2)c1	2%	2%	2%	6%	nt
O=C(CN1C(=O)C(=O)N(C2CCCC2)C1=O)NCCc1ccc(Cl)cc1Cl	-1%	-15%	nt	6%	nt
CCc1cccc(NC(=O)c2coc(=O)c3ccccc23)c1	nt	nt	11µM*	nt	12%
O=C(NCc1cccnc1)C(C(=O)c1ccc(F)cc1)n1ccccc1=O (stereo not given)	18µM*	2%	-2%	16%	6%
Fc1ccccc1CSc1nc2ncccc2[nH]1	10µM*	?	15µM*	?	22µM*
O=C(c1ccco1)N1CCN(C(=O)c2ccc(CS(=O)c3ccc(Cl)cc3)o2)CC1 (stereo not given)	-1%	-1%	2%	-5%	nt
CCOC(=O)[C@@H]1[C@H]2COc3cc(OC)ccc3[C@H]2N2C(=O)N(c3ccc(OC)cc3)C(=O)[C@]12C	1%	nt	nt	nt	nt
O=C(N/N=C\c1cccc(Cl)c1)c1n[nH]c2c1CCCC2	?	2.5µM*	1.7µM*	0.71µM*	13µM*
Nc1cc([N+](=O)[O-])cc2oc(-c3ccccc3)cc12	?	?	19µM*	?	nt
N#Cc1c(/N=C/c2ccc(-c3ccc(C(=O)O)c(Cl)c3)o2)sc2c1CCCC2	8%	1%	2.4µM*	-4%	nt
